Measurements taken from PubChem BioAssay (Tox21).
Values joined by “and” are separate entries in the source; they are usually repeats but may differ in a detail not shown here. Equal values may be shown once. Inconclusive results are not listed. A structure can be active in one record and inactive in another. Active and inactive are the calls of the source. Unless noted, the call rests on the fitted dose curve.

Assays:
[1] = Nuclear factor erythroid 2-related factor 2/antioxidant responsive element (Nrf2/ARE) small molecule agonists: qHTS cell viability counter screen in human keratinocytes (AID 1919968; active means well fitted curve in the direction sought with a large enough effect in the repeat runs; an effect the other way counts as inactive or inconclusive; further: nearly all actives have a fitted effect of over 55% in size; further: potency means the concentration at half of the fitted maximal effect)
Procedure, shortened: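 Cytotoxicity was multiplexed with the Nrf2/ARE luciferase assay in the same wells. Stably transfected HaCaT keratinocytes were treated with test compounds for 23 h at 37 C. Cell viability was then measured by CellTiter-Fluor fluorescence.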

[2] = Nuclear factor erythroid 2-related factor 2/antioxidant responsive element (Nrf2/ARE) small molecule agonists: luciferase reporter gene qHTS assay in human keratinocytes (AID 1919969); further: nearly all actives have a fitted effect of over 35% in size; further: potency means the concentration at half of the fitted maximal effect
[3] = target: Gonadotropin-releasing hormone receptor (Homo sapiens) (UniProt P30968); experiment: Human gonadotropin-releasing hormone receptor (GnRHR) small molecule agonists, calcium flux assay in GnRHR-HEK293 cells (AID 1920063); further: nearly all actives have a fitted effect of over 35% in size; further: potency means the concentration at half of the fitted maximal effect
Chain of Gonadotropin-releasing hormone receptor (Homo sapiens) (P30968 whole entry, looked up): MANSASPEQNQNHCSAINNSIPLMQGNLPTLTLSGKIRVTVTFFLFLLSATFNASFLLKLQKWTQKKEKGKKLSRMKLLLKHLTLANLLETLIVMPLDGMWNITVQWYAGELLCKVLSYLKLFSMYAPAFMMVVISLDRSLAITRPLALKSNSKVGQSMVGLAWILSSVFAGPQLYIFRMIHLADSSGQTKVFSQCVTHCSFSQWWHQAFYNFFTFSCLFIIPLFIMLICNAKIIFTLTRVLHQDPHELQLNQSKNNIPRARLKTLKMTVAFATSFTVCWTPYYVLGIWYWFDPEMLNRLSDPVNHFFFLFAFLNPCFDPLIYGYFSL
Procedure, shortened: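 Agonist activity was measured as intracellular calcium flux in HEK293 cells engineered to stably express human GnRHR. After dye loading for 1 hour at 37 C, compounds in DMSO were added and fluorescence was followed for 3 minutes.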

[4] = target: KiSS-1 receptor (Homo sapiens) (UniProt Q969F8); experiment: Human kisspeptin (KISS1R) small molecule agonists, calcium flux assay in KISS1R-HEK293 cells (AID 1920064; active means well fitted curve in the direction sought with a large enough effect in the repeat runs; an effect the other way counts as inactive or inconclusive)
Chain of KiSS-1 receptor (Homo sapiens) (Q969F8 whole entry, looked up): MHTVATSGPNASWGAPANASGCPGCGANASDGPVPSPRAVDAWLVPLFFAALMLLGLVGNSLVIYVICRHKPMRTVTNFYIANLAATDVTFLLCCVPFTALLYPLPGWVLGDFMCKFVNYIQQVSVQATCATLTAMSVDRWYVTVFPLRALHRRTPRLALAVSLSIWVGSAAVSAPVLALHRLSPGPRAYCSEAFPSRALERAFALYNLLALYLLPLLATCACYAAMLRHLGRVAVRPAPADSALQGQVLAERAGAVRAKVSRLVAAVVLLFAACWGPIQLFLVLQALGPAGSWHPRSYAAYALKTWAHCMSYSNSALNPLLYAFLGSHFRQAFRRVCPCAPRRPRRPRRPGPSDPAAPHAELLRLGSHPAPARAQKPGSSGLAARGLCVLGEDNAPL
Procedure, shortened: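 Agonist activity is monitored as intracellular calcium rise in engineered HEK293 cells carrying human KISS1R. Cells are dye-loaded for 1 h at 37 C before compound addition, and fluorescence is recorded for 3 min.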

[5] = G protein-coupled receptor (GPCR) small molecule agonists, calcium flux assay: HEK293 wild type cell line counter screen (AID 1920065)
Procedure, shortened: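 Seed cells, incubate 18 h (37 C, 5% CO2); add calcium dye, 1 h at 37 C; pin-transfer compounds, ATP control or DMSO; read fluorescence 480/540 nm each second for 3 min.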

[6] = p53 small molecule agonists, cell-based qHTS assay with human liver microsomes (AID 1963577)
Procedure, shortened: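 Fluorescence of the beta-lactamase reporter in p53RE-bla cells, detected with LiveBLAzer substrate (2 h, room temperature, dark), served as the read-out after 16 h compound exposure at 37 C with human liver microsomes and NADPH, each 0.5 mg/mL final.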

[7] = p53 small molecule agonists, cell-based qHTS assay with rat liver microsomes (AID 1963578)
Procedure, shortened: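 Cells carrying a p53 response element–beta-lactamase reporter were plated and rested 5 h, then dosed with compound in DMSO plus rat liver microsomes and NADPH, each at 0.5 mg/mL final. After 16 h at 37 C, LiveBLAzer substrate was added for 2 h.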

[8] = p53 small molecule agonists, cell-based qHTS assay with human liver microsomes: qHTS cell viability counter screen (AID 1963579); further: nearly all actives have a fitted effect of over 45% in size; further: potency means the concentration at half of the fitted maximal effect
Procedure, shortened: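 Cytotoxicity counter screen: p53RE-bla, 4,000 cells/well; 5 h settle, 37 C/5% CO2; cpd + HLM 0.5 mg/mL + NADPH 0.5 mg/mL (final); 16 h, 37 C; CellTiter-Glo, 30 min RT, luminescence.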

[9] = p53 small molecule agonists, cell-based qHTS assay: qHTS cell viability counter screen (AID 1963581); further: nearly all actives have a fitted effect of over 45% in size; further: potency means the concentration at half of the fitted maximal effect
Procedure, shortened: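 Viability was counter-screened in parallel with the p53 agonist reporter by measuring intracellular ATP luminescence in the same HCT-116 p53RE-bla wells after 16 h compound treatment at 37 C.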

[10] = p53 small molecule agonists, cell-based qHTS assay (AID 1963582; active means well fitted activation curve with a large enough effect in the signal ratio in the repeat runs, not every such curve was filed as active; the % refers to the signal ratio; further: potency means the concentration at half of the fitted maximal effect)
Procedure, shortened: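 Cells carrying a p53-responsive bla reporter are treated with test compounds for 16 h at 37 C; beta-lactamase activity is then detected with LiveBLAzer B/G FRET substrate after 2 h at room temperature.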

[11] = target: 5-hydroxytryptamine receptor 2A (Homo sapiens) (UniProt P28223); experiment: 5-hydroxytryptamine receptor 2A (HTR2A) small molecule antagonists, cell-based qHTS assay (AID 1963586); further: nearly all actives have a fitted effect of over 45% in size; further: potency means the concentration at half of the fitted maximal effect
Chain of 5-hydroxytryptamine receptor 2A (Homo sapiens) (P28223 whole entry, looked up): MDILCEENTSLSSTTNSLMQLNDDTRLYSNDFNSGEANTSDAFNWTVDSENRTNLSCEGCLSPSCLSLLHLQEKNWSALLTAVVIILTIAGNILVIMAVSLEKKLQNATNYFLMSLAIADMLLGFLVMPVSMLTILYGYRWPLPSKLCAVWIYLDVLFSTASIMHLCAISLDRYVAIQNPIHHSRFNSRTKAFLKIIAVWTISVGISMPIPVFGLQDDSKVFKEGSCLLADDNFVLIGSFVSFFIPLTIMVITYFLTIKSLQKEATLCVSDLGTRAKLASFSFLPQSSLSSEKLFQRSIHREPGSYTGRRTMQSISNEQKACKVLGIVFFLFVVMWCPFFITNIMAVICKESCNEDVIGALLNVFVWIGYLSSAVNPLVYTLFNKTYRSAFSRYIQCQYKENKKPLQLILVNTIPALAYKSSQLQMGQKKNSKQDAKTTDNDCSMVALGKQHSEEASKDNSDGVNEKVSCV
Procedure, shortened: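 CHO cells stably expressing human HTR2A were plated for 18 h at 37 C, then loaded with calcium dye for 1 h. Compounds were preincubated 5 min at room temperature before DOI (4 nM solution) was added. Kinetic fluorescence was read for 3 min.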

[12] = target: 5-hydroxytryptamine receptor 2A (Homo sapiens) (UniProt P28223); experiment: 5-hydroxytryptamine receptor 2A (HTR2A) small molecule agonists, cell-based qHTS assay (AID 1963587); further: nearly all actives have a fitted effect of over 30% in size; further: potency means the concentration at half of the fitted maximal effect
Procedure, shortened: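 Kinetic calcium-flux fluorescence (2 min, 1 sec intervals) after compound addition in agonist mode. HTR2A-CHO cells were cultured 18 h, then dye-loaded 1 h at 37 C.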

[13] = target: Muscarinic acetylcholine receptor M1 (Homo sapiens) (UniProt P11229); experiment: Cholinergic receptor muscarinic 1 (CHRM1) small molecule antagonists, cell-based qHTS assay (AID 1963588); further: nearly all actives have a fitted effect of over 40% in size; further: potency means the concentration at half of the fitted maximal effect
Chain of Muscarinic acetylcholine receptor M1 (Homo sapiens) (P11229 whole entry, looked up): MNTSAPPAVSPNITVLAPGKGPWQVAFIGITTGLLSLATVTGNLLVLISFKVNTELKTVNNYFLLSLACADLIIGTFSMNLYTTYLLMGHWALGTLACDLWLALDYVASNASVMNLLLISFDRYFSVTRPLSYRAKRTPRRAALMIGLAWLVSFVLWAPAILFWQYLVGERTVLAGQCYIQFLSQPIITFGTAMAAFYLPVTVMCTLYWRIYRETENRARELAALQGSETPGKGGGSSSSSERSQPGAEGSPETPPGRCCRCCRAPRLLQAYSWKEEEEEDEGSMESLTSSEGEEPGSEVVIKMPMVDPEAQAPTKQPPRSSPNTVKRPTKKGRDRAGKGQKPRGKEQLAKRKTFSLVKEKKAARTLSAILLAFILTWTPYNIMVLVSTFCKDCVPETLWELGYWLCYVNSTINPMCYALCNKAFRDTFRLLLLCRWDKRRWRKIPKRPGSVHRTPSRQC
Procedure, shortened: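 Compounds were tested at 15 concentrations in three independent runs. Dye-loaded CHRM1-CHO cells were exposed 5 min at room temperature before stimulation by acetylcholine added at 50nM. Intracellular calcium was read kinetically on FDSS for 3 min.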

[14] = target: Muscarinic acetylcholine receptor M1 (Homo sapiens) (UniProt P11229); experiment: Cholinergic receptor muscarinic 1 (CHRM1) small molecule agonists, cell-based qHTS assay (AID 1963589); further: nearly all actives have a fitted effect of over 35% in size
Procedure, shortened: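 Cells were plated and incubated 18 h at 37 C/5% CO2, loaded with calcium dye for 1 h at 37 C, then treated with compounds in DMSO. Fluorescence was recorded kinetically at 1 sec intervals.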

[15] = cAMP Responsive Elements (CRE) small molecule agonists, cell-based qHTS assay (AID 1963590)
Procedure, shortened: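 Cells carrying a CRE-driven beta-lactamase reporter (HEK 293T) are seeded, incubated overnight (18 h), and treated with test compounds for 3 h at 37 C; reporter activity is then detected with a FRET substrate after 2 h at room temperature.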

[16] = cAMP Responsive Elements (CRE) small molecule antagonists, cell-based qHTS assay (AID 1963591; active means well fitted inhibition curve with a large enough effect in the signal ratio in the repeat runs, not every such curve was filed as active; the % refers to the signal ratio; further: potency means the concentration at half of the fitted maximal effect)
Procedure, shortened: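 Cells (CRE-bla HEK 293T, DMEM with 10% dialyzed FBS and 25 mM HEPES) are seeded and incubated 18 h. Compounds are added with NKH477 agonist at 0.25 uM final for 3 h, then FRET substrate for 2 h.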

[17] = target: Beta-2 adrenergic receptor (Homo sapiens) (UniProt P07550); experiment: Adrenergic beta2 receptor (ADRB2) small molecule antagonists, cell-based qHTS assay (AID 1963592); further: series mostly up to about 92 µM; nearly all actives have a fitted effect of over 50% in size
Chain of Beta-2 adrenergic receptor (Homo sapiens) (P07550 whole entry, looked up): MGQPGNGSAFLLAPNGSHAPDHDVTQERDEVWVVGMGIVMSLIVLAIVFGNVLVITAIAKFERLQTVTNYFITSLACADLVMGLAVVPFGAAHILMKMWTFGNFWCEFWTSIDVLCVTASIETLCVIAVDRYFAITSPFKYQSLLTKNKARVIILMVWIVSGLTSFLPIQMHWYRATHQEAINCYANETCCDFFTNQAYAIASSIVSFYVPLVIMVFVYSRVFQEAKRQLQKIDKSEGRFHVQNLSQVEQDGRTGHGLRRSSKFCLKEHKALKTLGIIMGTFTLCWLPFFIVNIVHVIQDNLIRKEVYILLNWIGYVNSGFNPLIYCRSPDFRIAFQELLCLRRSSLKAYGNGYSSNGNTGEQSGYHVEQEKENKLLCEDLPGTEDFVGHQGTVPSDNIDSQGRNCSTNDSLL
Procedure, shortened: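 Assay format: CHO-ADRB2 cells, 18-20hr seeding at 37C/5% CO2, then compound plus 1nM isoproterenol agonist mix for 0.5hr RT. Homogeneous time-resolved fluorescence cAMP detection after 1hr, expressed as 665/615 nm ratio.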

[18] = target: D(2) dopamine receptor (Homo sapiens) (UniProt P14416); experiment: Dopamine D2 receptor (DRD2) small molecule agonists, cell-based qHTS assay (AID 1963594); further: nearly all actives have a fitted effect of over 35% in size
Chain of D(2) dopamine receptor (Homo sapiens) (P14416 whole entry, looked up): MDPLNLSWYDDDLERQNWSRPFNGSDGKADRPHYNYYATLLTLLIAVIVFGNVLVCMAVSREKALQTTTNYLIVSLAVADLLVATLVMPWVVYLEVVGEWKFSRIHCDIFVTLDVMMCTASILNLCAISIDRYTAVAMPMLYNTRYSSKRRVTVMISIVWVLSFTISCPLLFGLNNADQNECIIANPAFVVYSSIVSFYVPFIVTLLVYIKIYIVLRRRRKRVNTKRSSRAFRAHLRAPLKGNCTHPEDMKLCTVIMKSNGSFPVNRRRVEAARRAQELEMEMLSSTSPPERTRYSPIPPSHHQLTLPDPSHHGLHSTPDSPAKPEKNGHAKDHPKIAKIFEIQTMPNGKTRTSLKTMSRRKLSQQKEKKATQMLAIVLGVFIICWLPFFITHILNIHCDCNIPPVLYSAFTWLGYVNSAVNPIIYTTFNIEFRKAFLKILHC
Procedure, shortened: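 cAMP accumulation in DRD2-HEK293 cells measured by HTRF after 1 h detection; compounds added 10 min before NKH477 (200nM […]) forskolin-analogue stimulation, 30 min at room temperature, with Ro20-1724 present at 0.1 mM final.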

[19] = target: D(2) dopamine receptor (Homo sapiens) (UniProt P14416); experiment: Dopamine D2 receptor (DRD2) small molecule antagonists, cell-based qHTS assay (AID 1963595; active means well fitted inhibition curve with a large enough effect in the signal ratio in the repeat runs, with a control signal flat; the % refers to the signal ratio)
Procedure, shortened: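 Antagonist mode in DRD2-HEK293 cells: after compound addition with 0.1 mM Ro20-1724, cells received quinpirole (12 nM) and NKH477 (200 nM) for 30 min at room temperature; HTRF cAMP read after 1 h detection.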

[20] = p53 small molecule agonists, cell-based qHTS assay with rat liver microsomes: qHTS cell viability counter screen (AID 1963580); further: nearly all actives have a fitted effect of over 45% in size; further: potency means the concentration at half of the fitted maximal effect
Procedure, shortened: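 Rat liver microsome (0.5 mg/mL final) and NADPH (0.5 mg/mL final) co-incubation with compounds for 16 h at 37 C on HCT-116 p53RE-bla cells; cytotoxicity taken from intracellular ATP luminescence.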

Measured: Potency

CC(C)OC(=O)Nc1ccccc1
not listed: [20]
inactive: all other assays above

O=C1C2(Cl)C3(Cl)C4(Cl)C(Cl)(Cl)C5(Cl)C3(Cl)C1(Cl)C5(Cl)C24Cl (stereo unspecified)
active: [1] 19 µM and 29.3 µM | [3] 38.3 µM | [20] 45 µM | [12] 54 µM and 46.9 µM | [13] 29.3 µM and 20.2 µM
inactive: [2] | [4] | [5] | [6] | [7] | [17] | [18]
31.9 µM (active) and inactive: [8]

CCNc1nc(NCC)nc(SC)n1
not listed: [20]
inactive: all other assays above

CN(C)CCO
69.1 µM (active) and inactive: [2]
not listed: [9] | [10]
inactive: all other assays above

C=CCOC(N)=O
not listed: [18] | [20]
inactive: all other assays above

CC1CCC(=O)O1 (stereo unspecified)
not listed: [20]
inactive: all other assays above

CCCOC(=O)c1cncn1C(C)c1ccccc1 (stereo unspecified)
not listed: [14] | [19] | [20]
inactive: all other assays above

Clc1ccc(COC(Cn2ccnc2)c2ccc(Cl)cc2Cl)cc1 (stereo unspecified)
38 µM (active) and inactive: [8]
inactive: [3] | [4] | [5] | [6] | [7] | [20] | [15] | [17] | [18]
active: [1] 45.3 µM and 27.2 µM and 13.3 µM | [2] 22.7 µM and 13.3 µM | [16] 50.8 µM

ClCCN1CCOCC1
not listed: [13] | [20]
inactive: all other assays above

COc1cc(OC)nc(NC(=O)NS(=O)(=O)c2ncccc2C(=O)N(C)C)n1
not listed: [12] | [15] | [20]
inactive: all other assays above

COC[C@@H](NC(C)=O)C(=O)NCc1ccccc1
not listed: [20]
inactive: all other assays above

COP(=O)(O)OC
not listed: [9] | [10] | [16] | [19]
inactive: all other assays above

CN1CCC(N(Cc2ccccc2)c2ccccc2)CC1
active: [11] 2.59 µM | [13] 365 nM
not listed: [20]
inactive: all other assays above

CCc1ccccc1C
not listed: [20]
inactive: all other assays above

O=c1oc2ccccc2c(O)c1C(CC(O)c1ccc(-c2ccc(Br)cc2)cc1)c1ccccc1 (stereo unspecified)
active: [9] 19.3 µM | [13] 25100 nM
not listed: [10] | [15] | [16] | [20]
inactive: all other assays above

C=CC(=O)OCCO
not listed: [20]
inactive: all other assays above

CCOC(=O)C1(c2ccccc2)CCN(CCC(C#N)(c2ccccc2)c2ccccc2)CC1
active: [10] 7.93 µM | [11] 0.13 µM
not listed: [16] | [18] | [20]
inactive: all other assays above
